Results from PubChem BioAssay (Tox21).
Records with an inconclusive call do not appear. The source made the active and inactive calls. Unless noted, calls come from the whole dose curve.

Assays:
[1] = Nuclear factor erythroid 2-related factor 2/antioxidant responsive element (Nrf2/ARE) small molecule agonists: qHTS cell viability counter screen in human keratinocytes (AID 1919968; active = well fitted curve in the direction sought with a large enough effect in the repeat runs; an effect the other way counts as inactive or inconclusive; note: nearly all actives have a fitted effect of over 55% in size); conditions: KeratinoSens HaCaT ARE cells viability, CellTiter-Fluor, 24 h; series mostly up to 92.4 µM
Method in brief: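 KeratinoSens HaCaT cells, 1,500/well, preincubated 5 h, then exposed to compounds in DMSO for 23 h at 37 C/5% CO2. Viability read as CellTiter-Fluor fluorescence after 1 h, in the same wells as the ARE-luciferase read.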

[2] = Nuclear factor erythroid 2-related factor 2/antioxidant responsive element (Nrf2/ARE) small molecule agonists: luciferase reporter gene qHTS assay in human keratinocytes (AID 1919969); conditions: KeratinoSens HaCaT ARE-luciferase, luminescence, 24 h; series mostly up to 92.4 µM; note: nearly all actives have a fitted effect of over 35% in size
[3] = target: Gonadotropin-releasing hormone receptor (Homo sapiens) (UniProt P30968); assay: Human gonadotropin-releasing hormone receptor (GnRHR) small molecule agonists, calcium flux assay in GnRHR-HEK293 cells (AID 1920063); conditions: calcium flux fluorescence, agonist mode; series mostly up to 57.6 µM; note: nearly all actives have a fitted effect of over 35% in size
Method in brief: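 HEK293 cells stably expressing human GnRHR were dye-loaded for 1 h at 37 C. Compound was added in agonist mode and fluorescence (Ex/Em 480/540) recorded kinetically for 3 min. Fifteen concentrations, triplicates.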

[4] = target: KiSS-1 receptor (Homo sapiens) (UniProt Q969F8); assay: Human kisspeptin (KISS1R) small molecule agonists, calcium flux assay in KISS1R-HEK293 cells (AID 1920064; active = well fitted curve in the direction sought with a large enough effect in the repeat runs; an effect the other way counts as inactive or inconclusive); conditions: KISS1R-HEK293, calcium flux fluorescence, agonist; series mostly up to 76.8 µM
Method in brief: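 HEK293 cells stably expressing human KISS1R were loaded with calcium dye for 1 h at 37 C, then given compound; fluorescence (Ex/Em 480/540) was read kinetically for 3 min. Fifteen concentrations, triplicate.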

[5] = G protein-coupled receptor (GPCR) small molecule agonists, calcium flux assay: HEK293 wild type cell line counter screen (AID 1920065); conditions: HEK293 WT calcium flux, fluorescence, agonist mode; series mostly up to 57.6 µM
Method in brief: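 Wild-type HEK293 cells plated 18 h, loaded with calcium dye 1 h at 37 C, then compounds added in agonist mode (ATP as positive control). Kinetic fluorescence Ex/Em 480/540 recorded 3 min at 1 sec intervals; 15 concentrations, triplicate.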

[6] = p53 small molecule agonists, cell-based qHTS assay with human liver microsomes (AID 1963577); conditions: HCT-116 p53RE-bla with human liver microsomes, ratio, 16 h; series mostly up to 66 µM;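 note: p53 response element beta-lactamase reporter cells with liver microsomes plus NADPH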
Method in brief: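 Steps: plate p53RE-bla cells, incubate 5 h at 37 C; add compound in DMSO; add microsomes (0.5 mg/mL final) and NADPH (0.5 mg/mL final); incubate 16 h at 37 C; add LiveBLAzer, 2 h RT; read fluorescence.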

[7] = p53 small molecule agonists, cell-based qHTS assay with rat liver microsomes (AID 1963578); conditions: HCT-116 p53RE-bla, beta-lactamase ratio, 16 h; series mostly up to 66 µM
Method in brief: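 Metabolic activation is supplied by rat liver microsomes with NADPH (each 0.5 mg/mL final). p53RE-bla cells incubate with compound 16 h at 37 C; reporter activity is measured by LiveBLAzer fluorescence.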

[8] = p53 small molecule agonists, cell-based qHTS assay with human liver microsomes: qHTS cell viability counter screen (AID 1963579); conditions: p53RE-bla HCT-116 viability, ATP luminescence, 16 h, HLM; series mostly up to 66 µM; note: nearly all actives have a fitted effect of over 45% in size
Method in brief: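 After the 460/530 nm beta-lactamase read, CellTiter-Glo was added to the same wells and luminescence measured after 30 min at room temperature, giving viability of p53RE-bla cells treated 16 h with compounds plus microsomes and NADPH.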

[9] = p53 small molecule agonists, cell-based qHTS assay with rat liver microsomes: qHTS cell viability counter screen (AID 1963580); conditions: p53RE-bla HCT-116 + rat microsomes, ATP viability, 16 h; series mostly up to 66 µM; note: nearly all actives have a fitted effect of over 45% in size
Method in brief: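 p53RE-bla HCT-116 cells (4,000/well) rested 5 h at 37 C, then given Tox21 compounds in DMSO with rat liver microsomes (0.5 mg/mL final) plus NADPH (0.5 mg/mL final) for 16 h at 37 C. Viability read by CellTiter-Glo luminescence after 30 min at room temperature.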

[10] = p53 small molecule agonists, cell-based qHTS assay: qHTS cell viability counter screen (AID 1963581); conditions: p53RE-bla HCT-116 viability, ATP luminescence, 16 h; series mostly up to 66 µM; note: nearly all actives have a fitted effect of over 45% in size
Method in brief: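 p53RE-bla HCT-116 cells, compounds added 5 h after plating and incubated 16 h at 37 C. Cytotoxicity measured in the same wells as intracellular ATP by CellTiter-Glo luminescence after 30 min at room temperature.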

[11] = p53 small molecule agonists, cell-based qHTS assay (AID 1963582; active = well fitted activation curve with a large enough effect in the signal ratio in the repeat runs, not every such curve was filed as active; the % refers to the signal ratio); conditions: HCT-116 p53RE-bla reporter, beta-lactamase FRET ratio, 16 h; series mostly up to 66 µM
Method in brief: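 p53RE-bla reporter cells, compounds added in DMSO after 5 h plating, incubated 16 h at 37 C. Beta-lactamase read via 2 h room-temperature LiveBLAzer B/G FRET substrate, fluorescence intensity.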

[12] = target: 5-hydroxytryptamine receptor 2A (Homo sapiens) (UniProt P28223); assay: 5-hydroxytryptamine receptor 2A (HTR2A) small molecule antagonists, cell-based qHTS assay (AID 1963586); conditions: HTR2A-CHO cells, DOI-induced calcium flux, fluorescence; series mostly up to 61.5 µM; note: nearly all actives have a fitted effect of over 45% in size
Method in brief: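 Antagonist-mode intracellular calcium assay: DOI (4 nM) added after 5 min compound pre-incubation at room temperature to dye-loaded HTR2A-CHO cells. Fluorescence followed for 3 min, sampled every second.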

[13] = target: 5-hydroxytryptamine receptor 2A (Homo sapiens) (UniProt P28223); assay: 5-hydroxytryptamine receptor 2A (HTR2A) small molecule agonists, cell-based qHTS assay (AID 1963587); conditions: HTR2A-CHO cells, calcium flux fluorescence, agonist mode; series mostly up to 76.8 µM; note: nearly all actives have a fitted effect of over 30% in size
Method in brief: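 HTR2A-CHO cells, plated 18 h at 37 C/5% CO2, dye-loaded 1 h at 37 C; compounds in DMSO added by pin tool (agonist mode). Intracellular calcium flux read as kinetic fluorescence on FDSS over 2 min at 1 s intervals.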

[14] = target: Muscarinic acetylcholine receptor M1 (Homo sapiens) (UniProt P11229); assay: Cholinergic receptor muscarinic 1 (CHRM1) small molecule antagonists, cell-based qHTS assay (AID 1963588); conditions: CHRM1-CHO antagonist mode, calcium flux fluorescence; series mostly up to 61.5 µM; note: nearly all actives have a fitted effect of over 40% in size
Method in brief: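 CHRM1-CHO calcium-flux assay, antagonist mode. Cells were seeded 18 h, dye-loaded 1 h at 37 C and given compound for 5 min at RT, then acetylcholine was added at 50nM. FDSS fluorescence was read 3 min; 15 concentrations, three runs.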

[15] = target: Muscarinic acetylcholine receptor M1 (Homo sapiens) (UniProt P11229); assay: Cholinergic receptor muscarinic 1 (CHRM1) small molecule agonists, cell-based qHTS assay (AID 1963589); conditions: CHRM1-CHO cells, agonist mode, calcium flux fluorescence; series mostly up to 76.8 µM; note: nearly all actives have a fitted effect of over 35% in size
Method in brief: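 CHO cells stably expressing human CHRM1 were loaded with calcium dye for 1 h at 37 C, then compound was added in agonist mode. Intracellular calcium fluorescence was followed kinetically at 1 s intervals. Fifteen concentrations were tested in three independent runs.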

[16] = cAMP Responsive Elements (CRE) small molecule agonists, cell-based qHTS assay (AID 1963590); conditions: CRE-bla HEK293T, beta-lactamase FRET ratio, 3 h; series mostly up to 92.4 µM
Method in brief: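 CRE-bla HEK 293T cells, 2,000/well in DMEM with 10% dialyzed FBS and 25 mM HEPES, pre-incubated 18 h at 37 C, then exposed to compound 3 h at 37 C. Beta-lactamase reporter read with LiveBLAzer B/G FRET substrate after 2 h at room temperature.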

[17] = cAMP Responsive Elements (CRE) small molecule antagonists, cell-based qHTS assay (AID 1963591; active = well fitted inhibition curve with a large enough effect in the signal ratio in the repeat runs, not every such curve was filed as active; the % refers to the signal ratio); conditions: CRE-bla HEK293T, beta-lactamase FRET ratio; series mostly up to 92.4 µM
Method in brief: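 CRE-bla HEK293T cells plated 18 h, then given compound plus NKH477 at 0.25 uM final for 3 h at 37C. Beta-lactamase reporter read with LiveBLAzer B/G FRET substrate after 2 h at room temperature.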

[18] = target: Beta-2 adrenergic receptor (Homo sapiens) (UniProt P07550); assay: Adrenergic beta2 receptor (ADRB2) small molecule antagonists, cell-based qHTS assay (AID 1963592); conditions: CHO-ADRB2 cells, isoproterenol-stimulated cAMP HTRF ratio, 0.5 h; series mostly up to 92.4 µM; note: nearly all actives have a fitted effect of over 50% in size
Method in brief: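 Cells (CHO, stable ADRB2 overexpression) incubated 18-20hr at 37C; compounds added from DMSO; agonist mix (1nM isoproterenol, 100uM IBMX, 25uM Ro-20-1724) added; 0.5hr RT; d2-cAMP and anti-cAMP-cryptate added; 1hr RT; 665/615 nm read.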

[19] = target: D(2) dopamine receptor (Homo sapiens) (UniProt P14416); assay: Dopamine D2 receptor (DRD2) small molecule agonists, cell-based qHTS assay (AID 1963594); conditions: HEK293-DRD2 cAMP HTRF, agonist mode, 30 min; series mostly up to 92.4 µM; note: nearly all actives have a fitted effect of over 35% in size
Method in brief: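 HEK293 cells stably expressing DRD2 were cultured 24 h at 37 C, then given Ro20-1724 (0.1 mM final) and compounds for 10 min at room temperature. NKH477 (200nM) was then added for 30 min. cAMP was read by HTRF.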

[20] = target: D(2) dopamine receptor (Homo sapiens) (UniProt P14416); assay: Dopamine D2 receptor (DRD2) small molecule antagonists, cell-based qHTS assay (AID 1963595; active = well fitted inhibition curve with a large enough effect in the signal ratio in the repeat runs, with a control signal flat; the % refers to the signal ratio); conditions: HEK293-DRD2 cAMP HTRF antagonist mode; series mostly up to 92.4 µM
Method in brief: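 Human DRD2 antagonist qHTS measuring cAMP by HTRF. The cells are exposed to compound for 10 min, then to NKH477 (200 nM) and quinpirole (12 nM) for 30 min at RT, with Ro20-1724 (0.1 mM) present throughout.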

Measured: Potency

Muscarinic acetylcholine receptor M1 (Homo sapiens), sequence (P11229 whole entry, looked up): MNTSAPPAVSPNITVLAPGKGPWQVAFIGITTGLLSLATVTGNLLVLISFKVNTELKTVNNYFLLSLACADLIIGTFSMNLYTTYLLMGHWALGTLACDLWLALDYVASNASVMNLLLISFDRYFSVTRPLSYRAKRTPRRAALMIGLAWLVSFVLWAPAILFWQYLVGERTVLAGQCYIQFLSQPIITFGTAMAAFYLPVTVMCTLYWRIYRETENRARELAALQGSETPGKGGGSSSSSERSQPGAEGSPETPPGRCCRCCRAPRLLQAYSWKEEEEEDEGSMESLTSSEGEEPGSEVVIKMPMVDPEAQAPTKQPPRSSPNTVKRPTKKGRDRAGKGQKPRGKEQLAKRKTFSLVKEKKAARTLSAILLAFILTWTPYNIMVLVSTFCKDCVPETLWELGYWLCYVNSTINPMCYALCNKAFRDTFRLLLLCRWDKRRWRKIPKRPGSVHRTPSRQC
KiSS-1 receptor (Homo sapiens), sequence (Q969F8 whole entry, looked up): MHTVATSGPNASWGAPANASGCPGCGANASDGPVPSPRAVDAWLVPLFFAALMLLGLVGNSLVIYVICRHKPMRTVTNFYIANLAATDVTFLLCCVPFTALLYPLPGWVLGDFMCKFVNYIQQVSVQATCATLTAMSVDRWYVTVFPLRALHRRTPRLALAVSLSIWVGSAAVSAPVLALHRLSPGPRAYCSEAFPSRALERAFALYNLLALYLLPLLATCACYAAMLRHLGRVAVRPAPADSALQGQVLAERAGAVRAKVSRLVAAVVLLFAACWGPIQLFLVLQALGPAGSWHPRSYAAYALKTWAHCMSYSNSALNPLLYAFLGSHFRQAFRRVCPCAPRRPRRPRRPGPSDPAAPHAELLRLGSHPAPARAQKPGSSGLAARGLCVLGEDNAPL
Beta-2 adrenergic receptor (Homo sapiens), sequence (P07550 whole entry, looked up): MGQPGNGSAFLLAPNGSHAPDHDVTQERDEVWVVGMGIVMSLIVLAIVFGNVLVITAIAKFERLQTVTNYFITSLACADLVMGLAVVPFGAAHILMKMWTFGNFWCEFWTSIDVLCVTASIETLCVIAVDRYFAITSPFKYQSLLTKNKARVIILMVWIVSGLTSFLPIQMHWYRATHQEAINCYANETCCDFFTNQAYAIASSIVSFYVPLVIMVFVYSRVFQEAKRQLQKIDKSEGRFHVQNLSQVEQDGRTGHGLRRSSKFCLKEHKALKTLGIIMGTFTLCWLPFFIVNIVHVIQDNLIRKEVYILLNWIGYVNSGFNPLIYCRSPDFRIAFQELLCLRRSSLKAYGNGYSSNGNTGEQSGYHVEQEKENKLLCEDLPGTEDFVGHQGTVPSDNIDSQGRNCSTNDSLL
Gonadotropin-releasing hormone receptor (Homo sapiens), sequence (P30968 whole entry, looked up): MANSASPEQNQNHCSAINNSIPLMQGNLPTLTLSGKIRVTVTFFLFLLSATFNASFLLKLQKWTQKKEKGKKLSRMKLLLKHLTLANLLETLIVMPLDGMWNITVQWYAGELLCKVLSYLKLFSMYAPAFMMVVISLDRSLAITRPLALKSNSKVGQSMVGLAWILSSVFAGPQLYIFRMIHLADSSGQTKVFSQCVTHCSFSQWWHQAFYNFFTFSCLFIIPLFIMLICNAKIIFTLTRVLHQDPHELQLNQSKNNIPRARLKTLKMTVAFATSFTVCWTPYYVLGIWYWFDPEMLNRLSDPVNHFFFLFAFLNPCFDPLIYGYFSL
5-hydroxytryptamine receptor 2A (Homo sapiens), sequence (P28223 whole entry, looked up): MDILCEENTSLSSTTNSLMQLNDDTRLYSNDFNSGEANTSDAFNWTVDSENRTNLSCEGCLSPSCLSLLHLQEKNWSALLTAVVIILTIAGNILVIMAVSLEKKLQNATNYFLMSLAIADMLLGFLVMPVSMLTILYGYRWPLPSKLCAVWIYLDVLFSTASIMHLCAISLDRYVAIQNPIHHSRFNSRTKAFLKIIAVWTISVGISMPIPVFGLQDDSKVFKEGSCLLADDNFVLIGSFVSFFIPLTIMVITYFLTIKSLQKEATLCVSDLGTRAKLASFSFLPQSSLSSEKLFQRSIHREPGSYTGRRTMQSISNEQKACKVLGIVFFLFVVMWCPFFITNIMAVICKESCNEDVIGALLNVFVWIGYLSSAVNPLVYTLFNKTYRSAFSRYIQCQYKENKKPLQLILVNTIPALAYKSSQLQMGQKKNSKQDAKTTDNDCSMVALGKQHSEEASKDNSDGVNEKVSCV
D(2) dopamine receptor (Homo sapiens), sequence (P14416 whole entry, looked up): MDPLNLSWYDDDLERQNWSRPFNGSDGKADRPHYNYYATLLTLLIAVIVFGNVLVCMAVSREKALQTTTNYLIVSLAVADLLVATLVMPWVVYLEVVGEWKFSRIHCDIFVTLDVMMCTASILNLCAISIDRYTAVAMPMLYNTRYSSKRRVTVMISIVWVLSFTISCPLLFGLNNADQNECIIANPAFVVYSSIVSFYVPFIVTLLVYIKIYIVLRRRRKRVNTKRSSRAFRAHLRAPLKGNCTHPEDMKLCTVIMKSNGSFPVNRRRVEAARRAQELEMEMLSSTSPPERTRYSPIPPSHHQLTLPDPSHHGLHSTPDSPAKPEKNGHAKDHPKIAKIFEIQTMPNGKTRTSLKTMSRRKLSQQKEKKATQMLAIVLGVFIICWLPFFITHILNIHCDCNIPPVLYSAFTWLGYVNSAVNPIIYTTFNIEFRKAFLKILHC

Fc1c(F)c(F)c(Br)c(F)c1F
inactive: all assays above

CCC(=O)OC
inactive: all assays above

IC(I)I
inactive: all assays above

CCOCCC(=O)OCC
inactive: all assays above

c1cnccn1
inactive: all assays above

CC(=O)Nc1c(I)cc(I)c(C(=O)O)c1I
inactive: all assays above

OC[C@H]1O[C@H](O[C@H]2O[C@H](CO)[C@@H](O)[C@H](O)[C@H]2O)[C@H](O)[C@@H](O)[C@@H]1O
not listed: [18]
inactive: all other assays above
